# Experimental data from paper PMC5540273 (PLoS ONE, 2017).
# Columns and labels:
# Settings in all cases: concentration: 1 μM,replicates: in singlicate; n = 1
# [1] = test system: T1, MEK5
# T1 construct: gene MAP2K5
# [2] = test system: T2, MEK6
# T2 construct: gene MAP2K6
# [3] = test system: MELK
# [4] = test system: MERTK
# [5] = test system: MET
# [6] = test system: T3, MINK
# T3 construct: gene MINK1
# [7] = test system: MKK7
# [8] = test system: MKNK1
# [9] = test system: MKNK2
# [10] = test system: T4, MLCK
# T4 construct: gene MYLK3
# 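Further: KINOMEscan kinase panel screen.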
SMILES,%Inh [1] [%],%Inh [2] [%],%Inh [3] [%],%Inh [4] [%],%Inh [5] [%],%Inh [6] [%],%Inh [7] [%],%Inh [8] [%],%Inh [9] [%],%Inh [10] [%]
CC(=O)Nc1nc2cnc(Nc3cc(NC(=O)c4cccc(CC(C)(C)C#N)c4)ccc3C)nc2s1,46,0,8,31,7,3,0,0,41,0
COc1cc2ncn(-c3cc(OCC4CCCCC4)c(C(N)=O)s3)c2cc1OC [GSK204559],99.6,0,13,33,17,31,0,33,10,3
O=C(Nc1ccccc1)c1cccc(Oc2ccc3nccn3n2)c1,9,0,11,0,0,6,0,7,6,1
CS(=O)(=O)c1cccc(CNc2nc(Nc3ccc4c(c3)[C@@H]3C[C@@H]4CNC3=O)ncc2C(F)(F)F)c1,94.5,5,5,98.6,93.8,90.3,9,0,97.6,15
Cc1cccc(-c2nc(Nc3ccncc3)c3sccc3n2)n1 [GW869641],58,10,36,0,28,77,16,0,0,10
Cn1ccc2ncnc(Oc3ccc(NC(=O)Nc4cccc(C(F)(F)F)c4)c(Cl)c3)c21,30,30,0,85,17,4,32,16,19,12
CN(c1ccc2c(c1)nc(NCc1ccc(F)cc1)n2C)c1ccnc(Nc2ccc(CS(C)(=O)=O)cc2)n1.Cl [GW813244],97.9,11,13,77,45,9,4,0,0,0
